Data taken from PubChem BioAssay (NCI).
This is part of a sample that, as a whole, favours compounds with a hit. Of some 83,000 tested, about 20% had one in any assay.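 Values shown are percent growth following 48 h exposure of cells in 96-well plates to a single concentration of compound; below 10 was considered active.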 A number with no mark means an inactive call. Activity calls are given as the source filed them.

Columns and labels:
Assay in all cases: NCI-60 one-dose screen, 48 h (100 = growth as untreated, 0 = no growth, -100 = all killed)
Settings in all cases: 10 µM unless noted
NCI-H23 lung = system: NCI-H23 lung
NCI-H226 lung = system: NCI-H226 lung
NCI-H322M lung = system: NCI-H322M lung
HOP-62 NSCLC = system: HOP-62 NSCLC
NCI-H460 lung = system: NCI-H460 lung
HOP-92 NSCLC = system: HOP-92 NSCLC
NCI-H522 lung = system: NCI-H522 lung
A549/ATCC NSCLC = system: A549/ATCC NSCLC
786-0 renal = system: 786-0 renal
COLO 205 colon = system: COLO 205 colon
DU-145 prostate = system: DU-145 prostate
K-562 leukemia = system: K-562 leukemia
MALME-3M melanoma = system: MALME-3M melanoma
MDA-MB-231 breast = system: MDA-MB-231 breast
RXF 393 renal = system: RXF 393 renal
SF-268 CNS = system: SF-268 CNS
SF-295 CNS = system: SF-295 CNS
SF-539 CNS = system: SF-539 CNS
UACC-257 melanoma = system: UACC-257 melanoma
M14 melanoma = system: M14 melanoma

| Structure (SMILES) | growth (NCI-H23 lung) | growth (NCI-H226 lung) | growth (NCI-H322M lung) | growth (HOP-62 NSCLC) | growth (NCI-H460 lung) | growth (HOP-92 NSCLC) | growth (NCI-H522 lung) | growth (A549/ATCC NSCLC) | growth (786-0 renal) | growth (COLO 205 colon) | growth (DU-145 prostate) | growth (K-562 leukemia) | growth (MALME-3M melanoma) | growth (MDA-MB-231 breast) | growth (RXF 393 renal) | growth (SF-268 CNS) | growth (SF-295 CNS) | growth (SF-539 CNS) | growth (UACC-257 melanoma) | growth (M14 melanoma) |
| --- | --- | --- | --- | --- | --- | --- | --- | --- | --- | --- | --- | --- | --- | --- | --- | --- | --- | --- | --- | --- |
| CC1(C)c2[nH]c3ccccc3c2C[C@]2(C)[C@H]3CC=C4[C@@H]5C[C@@](C)(C(N)=O)CC[C@]5(C)CC[C@@]4(C)[C@]3(C)CC[C@@H]12 | 51.2% | 60.4% | 76.1% | 79.5% | 52.6% | 80.6% | 52.5% | 53.6% | 74.5% | 58.9% | 74% | 29.9% | 68% | 65.8% | 77.4% | 73.2% | 53.6% | 80.9% | 52.5% | 54.6% |
| O=C(Nc1cccc([N+](=O)[O-])c1)c1cc2ccccc2cc1O | -0.282% (active) | 1.25% (active) | 14.8% | 0.534% (active) | 3.41% (active) | -9.02% (active) | -3.91% (active) | 11.1% | 8.07% (active) | -66.1% (active) | 10.6% | -9.38% (active) | -23.3% (active) | -43% (active) | 5.31% (active) | 18.3% | -9.62% (active) | 4.44% (active) | -10.1% (active) | 19% |
| Cc1ccc(-c2nc3nc(-c4ccccc4)nc(N4CCNCC4)c3o2)cc1 | -73.7% (active) | -68.6% (active) | -95.9% (active) | -92.9% (active) | -72.4% (active) | -73.5% (active) | -79.2% (active) | -84.5% (active) | -84.5% (active) | -92.4% (active) | -86.8% (active) | -71% (active) | -80.4% (active) | -79.3% (active) | -81.2% (active) | -67.2% (active) | -83.2% (active) | -93.4% (active) | -89.2% (active) | -84.7% (active) |
| N#CC1CCc2c(c(-c3cn[nH]c3C(F)(F)F)nc3c(F)cc4[nH]ncc4c23)C1 (stereo not given) | 25.3% | 48.8% | 30.8% | 34.8% | 38.9% | 36.5% | -14.6% (active) | 75% | 36.8% | 7.05% (active) | 48.2% | 36.3% | 18.1% | 20.3% | 21.7% | 23.1% | 73.8% | 20.4% | 48.6% | 18.9% |
| CC(=O)c1cc(O)c2ccccc2c1O | 85.9% | 92.9% | 105% | 87.4% | 103% | 92.6% | 78.7% | 99.7% | 97.8% | 116% | 126% | 58% | 95.9% | 87.2% | 111% | 124% | 108% | 97.5% | 96.5% | 105% |
| O=C(c1ccc(Cl)cc1)N1CCN(c2ccnc3cc(Cl)ccc23)CC1 | 98.4% | 87.3% | 96.5% | 102% | 96.2% | 83.7% | 56.5% | 87% | 93.5% | 101% | 112% | 77.1% | 84.4% | 89.1% | 77.5% | 100% | 95.8% | 100% | 91% | 98% |
| Cc1cccc2c1NC(=O)C2(c1ccc(O)cc1)c1ccc(O)cc1 | 38% | 25.2% | 10.1% | 92% | 103% | 48.7% | 61.4% | 71.6% | 94.8% | -4.74% (active) | 84.6% | 99.9% | 93.1% | 86.3% | -11.2% (active) | 96.7% | 73.1% | 95.2% | 79.4% | 94.4% |
| O=C(Nc1ccc(NC(=O)c2cc(=O)[nH]c3ccccc23)cc1)Nc1cccc(C(F)(F)F)c1 | 62.3% | 87.9% | 62.5% | -7.24% (active) | 15.3% | 42.6% | 72.3% | 86.3% | 99.3% | 70.1% | 76.2% | 53% | 31.7% | 26.7% | 108% | 50.7% | 74.5% | 50.1% | 80.5% | 69.9% |
